Experimental findings from PubChem BioAssay are described below.

Test [1] can be described thus: hESC survival regulators, cell-based (AID 493140; call rule not given here;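 also: cells exposed to compounds for four days before counting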). As to conditions: human embryonic stem cell survival screen; stronger effect = higher value.
Test [2] in a line: liver-stage malaria parasite growth inhibition, primary screen, cell-based, HepG2, luciferase luminescence, HepG2 viability (AID 624349; in the data active = parasite load remaining mostly below about 12%, no sharp cut-off; inactive = mostly above about 10%;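 also: 100% = mean of DMSO negative control wells on the same plate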). The note with it: P. berghei liver stage in HepG2, luciferase luminescence, concentration not given here; parasite load remaining: stronger effect = lower value; viability: measured here: HepG2 viability without parasites.
Test [3] can be described thus: stimulators of nuclear beta-catenin in C2C12, primary screen, imaging, WNT3A-conditioned medium, mouse C2C12, NPC library (AID 1117326; in the data active = nuclear beta-catenin stimulation mostly above about 4.2%, no sharp cut-off; inactive = mostly below about 10%). As to conditions: stronger effect = higher value.
Test [4] is described as follows: stimulators of insulin release from INS-1E, primary screen, cell-based, 5 mM glucose, NPC library (AID 1117329;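 active = compound raises insulin release from rat beta cells at 5 mM glucose, no numeric limit stated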). The note with it: rat INS-1E insulin secretion, at 10 µM, stronger effect = higher value.
Test [5] in a line: growth inhibition of GSK3B-pretreated HCT116 cells – cell-based, CellTiter-Glo, 0.2 to 20 µM (AID 1117336;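 active = compounds lowering colon cancer cell viability after pretreatment blocking the GSK3B kinase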). The note with it: HCT116 viability after GSK3B inhibitor, at 20 µM, stronger effect = higher value. On the technique in general: ATP-based viability assays read luminescence as a measure of living cells.
A short description of test [6]: inhibition of endothelial tube formation, primary screen, imaging, VEGF stimulated, CD31 staining, tube area, NPC library (AID 1117340;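 active = compound that reduces growth-factor-driven endothelial tube area in a mixed cell culture, no cutoff stated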). The note with it: VEGF-stimulated ADSC/ECFC co-culture, at 10 µM, stronger effect = higher value.
Test [7] can be described thus: glucagon-like peptide 1 release enhancers, primary assay, NCI-H716 cell line, NPC library (AID 1117341;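 active = compound raises GLP1 secretion from the human gut endocrine cells, with no numeric limit stated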). As to conditions: NCI-H716 cells, at 10 µM, stronger effect = higher value.
Test [8] can be described thus: HCT116 colon cancer cell growth inhibition, primary screen, CellTiter-Glo luminescence, NPC library (AID 1117342;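 active = compounds that lower survival of HCT116 colon cancer cells in the luminescence readout, no numeric limit stated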). The note with it: at 20 µM (top of the series).
Test [9] is described as follows: CellTiter-Glo luminescent readout of SW480 viability loss, NPC library primary (AID 1117343;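 active = compounds that lower viability of the colon cancer cells in the luminescence readout, with no numeric limit stated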). As to conditions: CellTiter-Glo luminescence; at 20 µM (top of the series) unless noted.
Test [10] is described as follows: decreased DLD-1 cellular survival, CellTiter-Glo luminescent readout, NPC compound collection, primary HTS (AID 1117346;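 active = compounds that lower survival of DLD-1 colon cancer cells in the luminescence readout, no cutoff given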). The note with it: DLD-1 viability, CellTiter-Glo luminescence; at 20 µM (top of the series).
Test [11] can be described thus: differential killing of epithelial or mesenchymal cells, primary screen, imaging, PC-3E GFP, TEM4-18 mCherry, co-culture (AID 1345086;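 active = compounds killing one labelled cell type while sparing the other, by normalised counts and ratio limits, not self-fluorescent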;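 as to all read-outs here: cells exposed to compound for 72 h before imaging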;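 as to red/green cell ratio (normalised): normalised mesenchymal count divided by normalised epithelial count so high means epithelial killing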). As to conditions: imaging cell counts, at 1 µM; for red/green cell ratio (normalised): actives lie on both sides, counts scaled to control wells, 1 = unselective.
Test [12] can be described thus: sensitizers of A549 cells to miR-34 induction, primary screen, imaging, A549 dox-inducible miR-34, nuclei and caspase counts (AID 1347080). The note with it: A549 miR-34 inducible, Hoechst nuclei count, 48 h.
The nature of test [13]: survival rescue of mitochondrial mutant cells in low glucose, primary screen, MELAS cybrids, Rieske KO mouse fibroblasts, CellTiter-Glo (AID 1508586;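 active = mean z-score across replicates of 1.96 or higher in either the MELAS or the Rieske mutant cell line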;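 also: z relative to plate mean and SD of compound and empty wells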).
Test [14] concerns the target NAD(+) hydrolase SARM1 (Homo sapiens) (UniProt Q6SZW1). The test can be described thus: SARM1 TIR NADase inhibitors, cell lysate, NAD-Glo luminescence (AID 1508614;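 active = compound whose remaining NAD level is above about 45 nM, limit read from the data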;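 also: higher remaining NAD means stronger inhibition of SARM1 NADase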). The note with it: SAM-TIR HEK293T lysate NADase, at 1 µM, stronger effect = higher value.
Setting [15] is: measured here: epithelial PC-3E GFP cell survival.
Where [16] appears, read: measured here: mesenchymal TEM4-18 mCherry cell survival.
The mark [17] stands for this setting: stronger effect = lower value, cell number ratio, induced over uninduced.
The mark [18] stands for this setting: measured here: relative caspase fold change +Dox/-Dox.
Setting [19] is: measured here: total cells with miR-34 induction, stronger effect = lower value.
The mark [20] stands for this setting: measured here: total cells without miR-34 induction.
Where [21] appears, read: MELAS cybrid survival, CellTiter-Glo 48 h, stronger effect = higher value.
Setting [22] is: Rieske KO mouse fibroblast survival, CellTiter-Glo 72 h.

Molecules are shown by their SMILES. Values joined by “and” are separate entries in the source; they are usually repeats but may differ in a detail not shown here. Equal values may be shown once. Active and inactive are the calls of the source.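 The calls were made as follows, unless noted: active = compounds whose cell count with miR-34 switched on is under 0.7 times the count with it off; inactive = the rest.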

Sequence of NAD(+) hydrolase SARM1 (Homo sapiens) (Q6SZW1 whole entry, looked up): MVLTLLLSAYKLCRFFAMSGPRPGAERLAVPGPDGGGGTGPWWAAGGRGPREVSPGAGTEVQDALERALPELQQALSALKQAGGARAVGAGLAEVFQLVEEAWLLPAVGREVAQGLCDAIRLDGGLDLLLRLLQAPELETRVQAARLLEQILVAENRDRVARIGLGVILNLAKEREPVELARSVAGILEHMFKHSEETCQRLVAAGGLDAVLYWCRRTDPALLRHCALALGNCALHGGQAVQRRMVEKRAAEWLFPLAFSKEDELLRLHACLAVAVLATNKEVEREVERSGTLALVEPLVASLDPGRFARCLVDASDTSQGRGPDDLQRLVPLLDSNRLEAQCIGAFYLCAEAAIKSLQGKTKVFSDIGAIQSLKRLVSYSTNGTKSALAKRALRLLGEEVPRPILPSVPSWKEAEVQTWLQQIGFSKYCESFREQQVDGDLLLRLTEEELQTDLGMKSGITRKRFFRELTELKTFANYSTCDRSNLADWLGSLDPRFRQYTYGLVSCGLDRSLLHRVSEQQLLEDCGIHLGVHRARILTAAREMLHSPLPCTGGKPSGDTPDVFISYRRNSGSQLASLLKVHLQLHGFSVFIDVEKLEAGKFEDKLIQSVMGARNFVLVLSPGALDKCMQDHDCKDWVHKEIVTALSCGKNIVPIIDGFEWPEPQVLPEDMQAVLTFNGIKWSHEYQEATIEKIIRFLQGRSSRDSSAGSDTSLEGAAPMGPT

`O=C(N/N=C/c1ccc([N+](=O)[O-])o1)c1ccc(O)cc1`: the survival in test [1] is 8.5 (inactive). In addition, the parasite load remaining in [2] is -8.11% (inactive) and 25.6% (inactive). The viability (as a rule, a read-out of living cells in per cent, often relative to untreated cells) in [2] is 21.5% and 60.5%. Besides, the nuclear beta-catenin stimulation in test [3] (at 10 µM) is 18.2% (inactive); in test [3] (stimulation, at 2 µM), 2%. Besides, the insulin secretion stimulation in test [4] is -3% (inactive). For the same compound, the viability decrease in [5] is 99.5% (active). The tube area decrease in test [6] is 26.5% (inactive). In test [7], the GLP1 secretion stimulation is 5.1% (inactive). In addition, in test [8], the inhibition of viability was 102% (active). Moreover, the viability decrease (inhibition) was 67.8% (active) in test [9] and 81.1% (active) in [10]. Also, in [11], the red/green cell ratio (normalised) is 0.78 (inactive). The normalised cell number in test [11] (setting [15]) amounted to 1.11; in test [11] (setting [16]) it was 0.87. The fold change in test [12] (setting [17]) was 0.844 (inactive); in test [12] (setting [18]) it was 1.92. The cell count is 3090 in test [12] (setting [19]) and 3660 in test [12] (setting [20]). Moreover, the z-score is -3.44 (inactive) in test [13] (setting [21]) and -1.34 in test [13] (setting [22]). Moreover, the remaining NAD in test [14] is 10 nM (inactive).
Consider `CC1CC(OC(=O)c2ccccc2O)CC(C)(C)C1` (configuration not stated), for which, in test [1], the survival was 6 (inactive). In addition, in test [2], the parasite load remaining was 86.4% (inactive) and 63% (inactive). For the same compound, the viability in test [2] was 75.8% and 101%. Besides, the nuclear beta-catenin stimulation is 1.8% (inactive) in [3] (at 10 µM) and -0.1% in [3] (stimulation, at 2 µM). The insulin secretion stimulation in [4] is 0% (inactive). The viability decrease in test [5] was -63.6% (inactive). In addition, the tube area decrease in [6] is 4.9% (inactive). In addition, the GLP1 secretion stimulation in test [7] is -7.6% (inactive). Further, in test [8], the inhibition of viability was 9.33% (inactive). The viability decrease (inhibition) in test [9] is 6% (inactive); in [10], -0.4% (inactive). Also, the red/green cell ratio (normalised) in [11] is 1.12 (inactive). The normalised cell number in [11] (setting [15]) came out at 1.37; in [11] (setting [16]), 1.53. Moreover, the fold change in test [12] (setting [17]) is 0.96 (inactive) and 0.853 (inactive); in [12] (setting [18]), 0.489 and 3.24. The cell count in [12] (setting [19]) is 9060 and 10300; in [12] (setting [20]) it was 9440 and 12000. For the same compound, the z-score in test [13] (setting [21]) is -0.66 (inactive); in test [13] (setting [22]), -0.623. Also, the remaining NAD in test [14] was 10 nM (inactive).
In the case of `O=C(O)Cc1ccc(-c2ccccc2)cc1`, the survival in [1] is 7.67 (inactive). Further, the parasite load remaining in test [2] was 98.2% (inactive). Further, the viability in test [2] worked out at 99.7%. Further, the nuclear beta-catenin stimulation was -0.4% (inactive) in test [3] (at 10 µM) and 0.3% in test [3] (stimulation, at 2 µM). Further, the insulin secretion stimulation in test [4] is -1.1% (inactive). Moreover, the viability decrease in [5] was -34.7% (inactive). The tube area decrease in test [6] was 6.9% (inactive). In addition, the GLP1 secretion stimulation in test [7] is 1.7% (inactive). Besides, in test [8], the inhibition of viability was 2.33% (inactive). Further, the viability decrease (inhibition) was 7.7% (inactive) in test [9] and -10.7% (inactive) in test [10]. In addition, in test [11], the red/green cell ratio (normalised) was 0.72 (inactive). Also, the normalised cell number was found to be 1.44 in test [11] (setting [15]) and 1.04 in test [11] (setting [16]). The fold change in [12] (setting [17]) was 0.915 (inactive); in test [12] (setting [18]), 1.39. Besides, the cell count is 9920 in test [12] (setting [19]) and 10800 in test [12] (setting [20]). In addition, the values for the z-score in test [13] (setting [21]) and in test [13] (setting [22]) were 0.702 (inactive) and -0.122, respectively. In addition, the remaining NAD in [14] was 10 nM (inactive).
With `CCOc1nc2cccc(C(=O)O)c2n1Cc1ccc(-c2ccccc2-c2nn[nH]n2)cc1`, the parasite load remaining in test [2] was 51% (inactive). Also, the viability in test [2] amounted to 130%. For the same compound, the nuclear beta-catenin stimulation was -1.9% (inactive) in test [3] (at 10 µM) and 0.8% in [3] (stimulation, at 2 µM). The insulin secretion stimulation in test [4] is 1.4% (inactive). In addition, in test [5], the viability decrease was -7.7% (inactive). Moreover, the tube area decrease in test [6] was 5.3% (inactive). Also, the GLP1 secretion stimulation in test [7] is -1.6% (inactive). For the same compound, the inhibition of viability in test [8] was -9.8% (inactive). Besides, the viability decrease (inhibition) was 16.8% (inactive) in test [9] and -13% (inactive) in [10]. Further, the red/green cell ratio (normalised) in test [11] was 1.24 (inactive). Also, the normalised cell number in test [11] (setting [15]) was 1.08; in test [11] (setting [16]) it was 1.35. Further, the fold change in test [12] (setting [17]) is 1.02 (inactive) and 0.834 (inactive); in test [12] (setting [18]), 0.596 and 1.3. Also, the cell count is 7490 and 8900 in [12] (setting [19]); 7350 and 10700 in test [12] (setting [20]). Further, the z-score in test [13] (setting [21]) is -0.183 (inactive) and 0.664 (inactive) and -0.412 (inactive); in [13] (setting [22]) it was -0.0185 and -0.257 and -0.953. Also, in test [14], the remaining NAD is 10 nM (inactive).
